TEAD-YAP block = TEAD-YAP interaction inhibition, primary screen, TEAD-YAP interaction inhibitor project, luminescence, HEK-TIYL cells | inhibition, % at 9.12 µM | AID 1259422, 2018 | TEAD-Gal4/YAP UAS-luciferase luminescence | 640,000 tested, 1.4% active; in the data active = inhibition above about 32%
MITF primary = MITF inhibitors, primary screen, biochemical, AlphaScreen, human. Microphthalmia-associated transcription factor (Homo sapiens), O75030. AlphaScreen MITF homodimerization, bead proximity signal. inhibition, % at 2.6 µM. 650,000 tested, 0.91% active. AID 1259374, 2018; in the data active = inhibition above about 50%
Target sequence (O75030 whole entry, looked up): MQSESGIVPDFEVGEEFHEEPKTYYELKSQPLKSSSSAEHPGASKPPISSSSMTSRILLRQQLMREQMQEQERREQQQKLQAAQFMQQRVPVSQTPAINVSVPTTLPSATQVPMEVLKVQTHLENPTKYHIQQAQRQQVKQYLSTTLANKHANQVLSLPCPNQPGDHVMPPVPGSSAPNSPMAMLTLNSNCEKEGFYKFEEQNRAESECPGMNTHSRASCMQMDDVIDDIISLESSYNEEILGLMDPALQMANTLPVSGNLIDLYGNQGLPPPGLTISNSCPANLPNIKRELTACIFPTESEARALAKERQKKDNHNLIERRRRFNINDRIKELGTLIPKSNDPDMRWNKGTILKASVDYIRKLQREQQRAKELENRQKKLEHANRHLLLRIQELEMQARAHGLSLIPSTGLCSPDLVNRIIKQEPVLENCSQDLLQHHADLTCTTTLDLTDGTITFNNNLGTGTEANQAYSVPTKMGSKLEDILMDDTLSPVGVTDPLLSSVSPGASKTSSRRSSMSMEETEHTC
FBW7 activator = FBW7 E3 ligase activators, primary screen, biochemical, AlphaScreen, human | 650,000 tested, 0.13% active | AlphaScreen FBW7–phospho-cyclin E peptide binding, activator screen | F-box/WD repeat-containing protein 7 (Homo sapiens), Q969H0 | AID 1259310, 2017 | normalized activity (activation), % at 26.1 µM; in the data active = normalized activity above about 1.9%;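 also: purified mutant Fbw7 with reduced substrate affinity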
GPR151 ag = activators of human GPR151, primary screen, cell-based, PathHunter beta-arrestin, luminescence. 650,000 tested, 1% active. PathHunter beta-arrestin GPR151 cells. activation, % at 11.2 µM. G-protein coupled receptor 151 (Homo sapiens), Q8TDV0; in the data active = activation above about 4.9%
GPR151 confirm = GPR151 activators, triplicate retest, confirmation, cell-based, PathHunter beta-arrestin, luminescence; shares compounds with GPR151 ag; GPR151 PathHunter beta-arrestin cells, 90 min; % of EA-reagent control over plate median; activation, % at 11.2 µM; 6,700 tested, under 10 active; AID 1508609, 2020;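 active = mean percent activation across replicates above the confirmation screen cutoff of 4.91%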
GPR119 counter = GPR119 activators in beta-arrestin cells, counter-screen for GPR151 activator project, cell-based, PathHunter beta-arrestin, luminescence, triplicate; shares compounds with GPR151 ag; 90 min; 0 = compound-well median, 100 = enzyme-acceptor control; activation, % at 11.2 µM; 6,700 tested, 0.3% active; AID 1508611, 2020;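 active = mean percent activation in the counterscreen above 29.09%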;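 also: counterscreen on off-target GPR119 to flag nonselective hits from the GPR151 activator screen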
Numbers stand for hits. A selection: hits, their analogues and other compounds. The true share with any hit is near 3.4%.

How did CCN1CCN(CCCNC(=O)c2ccc3nc(N4CCC(C)CC4)sc3c2)CC1 do in these assays?
TEAD-YAP block: inactive; MITF primary: inactive; FBW7 activator: inactive; GPR151 ag: inactive

How did CCc1ccccc1NC(=O)CN(C)S(=O)(=O)c1cc(Br)cnc1N do in these assays?
TEAD-YAP block: inactive; MITF primary: inactive; FBW7 activator: inactive; GPR151 ag: inactive

What do the screens show for `CC1=NN(c2ccc(Cl)c(C(=O)O)c2)C(=O)/C1=C/c1ccccc1F`?
TEAD-YAP block: inactive; MITF primary: inactive; FBW7 activator: inactive; GPR151 ag: inactive

What do the screens show for `O=C1c2cccc3cccc(c23)C(=O)N1CCN1CCN(CCc2ccccc2)CC1`?
TEAD-YAP block: inactive; MITF primary: inactive; FBW7 activator: inactive; GPR151 ag: inactive

Results for Cc1ccc(-n2c(SCc3ccccc3F)nc3ccsc3c2=O)cc1C ?
TEAD-YAP block: inactive; MITF primary: inactive; FBW7 activator: inactive; GPR151 ag: inactive

Results for C=CCNC(=O)c1ccc(OCC(=O)C2CC2)cc1 ?
TEAD-YAP block: inactive; MITF primary: inactive; FBW7 activator: inactive; GPR151 ag: inactive

Results for COc1ccc2c(CC(=O)OCc3c(C)noc3C)coc2c1 ?
TEAD-YAP block: inactive; MITF primary: inactive; FBW7 activator: inactive; GPR151 ag: 5.1; GPR151 confirm: inactive; GPR119 counter: inactive

How did CNC(=S)NCCNc1nc2ccc(C)cc2cc1C#N do in these assays?
TEAD-YAP block: inactive; MITF primary: inactive; FBW7 activator: inactive; GPR151 ag: inactive

What do the screens show for `CCN(CC)C(=O)Cn1c(=O)n(-c2ccc(C)cc2)c(=O)c2oc3ccccc3c21`?
TEAD-YAP block: inactive; MITF primary: inactive; FBW7 activator: inactive; GPR151 ag: 5.2; GPR151 confirm: inactive; GPR119 counter: inactive

Results for CCN(CC)C(=O)C1CCCN(C(=O)c2cc(COc3ccc4ncccc4c3)on2)C1 (stereo not drawn) ?
TEAD-YAP block: inactive; MITF primary: inactive; FBW7 activator: inactive; GPR151 ag: inactive

What do the screens show for `COc1ccc(CNc2nc3ccccc3n2CCN2CCOCC2)cc1OC`?
TEAD-YAP block: inactive; MITF primary: inactive; FBW7 activator: inactive; GPR151 ag: 10.0; GPR151 confirm: inactive; GPR119 counter: inactive

How did COc1ccc(NC(=O)CCC(=O)Oc2ccc(C)cc2)cc1 do in these assays?
TEAD-YAP block: inactive; MITF primary: inactive; FBW7 activator: inactive; GPR151 ag: 16; GPR151 confirm: inactive; GPR119 counter: inactive

What do the screens show for `Cc1ccc(C)c(S(=O)(=O)NC(C)C(=O)Nc2ccc(Cl)c(Cl)c2)c1` (stereo not drawn)?
TEAD-YAP block: inactive; MITF primary: inactive; FBW7 activator: inactive; GPR151 ag: 5.9; GPR151 confirm: inactive; GPR119 counter: inactive

How did CC(=O)c1cccc(NC(=O)CSc2nnc(-c3cc4ccccc4cc3O)n2C)c1 do in these assays?
TEAD-YAP block: inactive; MITF primary: inactive; FBW7 activator: inactive; GPR151 ag: 5.0; GPR151 confirm: inactive; GPR119 counter: inactive

What do the screens show for `Cc1nnsc1C(=O)N(C)c1ccccc1`?
TEAD-YAP block: inactive; MITF primary: inactive; FBW7 activator: inactive; GPR151 ag: 8.2; GPR151 confirm: inactive; GPR119 counter: inactive

What do the screens show for `CCC1CCCCN1Cc1nc2c(c(=O)n(C)c(=O)n2C)n1CC(=O)OC` (stereo not drawn)?
TEAD-YAP block: inactive; MITF primary: inactive; FBW7 activator: inactive; GPR151 ag: inactive

What do the screens show for `O=C(NCc1ccco1)c1c[nH]c2ccc(S(=O)(=O)N3CCCCC3c3cccnc3)cc2c1=O` (stereo not drawn)?
TEAD-YAP block: inactive; MITF primary: inactive; FBW7 activator: inactive; GPR151 ag: inactive

How did CCCCOc1ccc(C(=O)Nc2nnc(CC)s2)cc1 do in these assays?
TEAD-YAP block: inactive; MITF primary: inactive; FBW7 activator: inactive; GPR151 ag: inactive

What do the screens show for `COc1ccc(NC(=O)c2noc3c2COc2ccc(C)cc2-3)cc1`?
TEAD-YAP block: inactive; MITF primary: inactive; FBW7 activator: inactive; GPR151 ag: inactive

How did COCC(C)NCC(O)COc1cc(Cl)ccc1Cl (stereo not drawn) do in these assays?
TEAD-YAP block: inactive; MITF primary: inactive; FBW7 activator: inactive; GPR151 ag: 14; GPR151 confirm: inactive; GPR119 counter: inactive

How did CCOC(=O)C1=CN(c2ccc(F)cc2)C=C(C(=O)OCC)C1c1cccs1 do in these assays?
TEAD-YAP block: inactive; MITF primary: inactive; FBW7 activator: inactive; GPR151 ag: inactive

How did COc1cc([N+](=O)[O-])ccc1NC(=O)N1CC(C)OC(C)C1 (stereo not drawn) do in these assays?
TEAD-YAP block: inactive; MITF primary: inactive; FBW7 activator: inactive; GPR151 ag: 7.0; GPR151 confirm: inactive; GPR119 counter: inactive

What do the screens show for `NC1(C(Cl)(Cl)Cl)Oc2ccc(Cl)cc2O1` (stereo not drawn)?
TEAD-YAP block: inactive; MITF primary: inactive; FBW7 activator: inactive; GPR151 ag: 9.9; GPR151 confirm: inactive; GPR119 counter: inactive

What do the screens show for `O=C(C1CCCN(S(=O)(=O)c2cccc3nsnc23)C1)N1CCCCC1` (stereo not drawn)?
TEAD-YAP block: inactive; MITF primary: inactive; FBW7 activator: inactive; GPR151 ag: inactive

What do the screens show for `c1ccc(Nc2cc(Nc3nccc4ccccc34)ncn2)cc1`?
TEAD-YAP block: inactive; MITF primary: inactive; FBW7 activator: inactive; GPR151 ag: inactive

Results for Brc1ccc2nc(-c3c[nH]c4ccccc34)cn2c1 ?
TEAD-YAP block: inactive; MITF primary: inactive; FBW7 activator: inactive; GPR151 ag: 7.1; GPR151 confirm: inactive; GPR119 counter: inactive

Results for Nc1nc(N2CCC(N3CCOCC3)CC2)nc2c1ncn2Cc1ccc(C(F)(F)F)cc1 ?
TEAD-YAP block: inactive; MITF primary: inactive; FBW7 activator: inactive; GPR151 ag: 6.4; GPR151 confirm: inactive; GPR119 counter: inactive

Results for Cc1cc2nc3s/c(=C/c4cccc5ccccc45)c(=O)n3c2cc1C ?
TEAD-YAP block: inactive; MITF primary: inactive; FBW7 activator: inactive; GPR151 ag: inactive

What do the screens show for `COc1ccc(S(=O)(=O)N2CCN(Cc3ccccc3)CC2)cc1Cl`?
TEAD-YAP block: inactive; MITF primary: inactive; FBW7 activator: inactive; GPR151 ag: inactive

Results for COc1ccc(CNC(=O)c2c(C)nc3c(C)cccn23)cc1OC ?
TEAD-YAP block: inactive; MITF primary: inactive; FBW7 activator: inactive; GPR151 ag: 5.1; GPR151 confirm: inactive; GPR119 counter: inactive

What do the screens show for `Fc1ccccc1/C=N\Nc1nc2ccccc2o1`?
TEAD-YAP block: inactive; MITF primary: inactive; FBW7 activator: inactive; GPR151 ag: 11; GPR151 confirm: inactive; GPR119 counter: inactive
